We go through 16 compounds from the supplement of paper PMC10037445.

Over roughly 2,900 compounds, “NF-kB SEAP reporter activity, fold change vs agonist alone” has its median near 0.99; the highest 2% begin near 2.6. For the sample, the highest values were picked, then their nearest neighbours and some compounds at random.

For test [1], the system named is RAW-Dual. The test can be described thus: NF-kB SEAP reporter activity, fold change vs agonist alone; cytotoxicity flag (confluency mask): not cytotoxic; higher = enhanced NF-kB activity. The essentials: (§1)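 RAW-Dual macrophages were seeded in DMEM at 50,000 cells/well in 384-well plates, given 50 nL of library stock by pin tool, and given a PRR agonist 1 h later. Plates were held at 37 °C, 5% CO2 for 20 hours, after which supernatant was read for IRF by QuantiLuc luminescence and for NF-κB by QuantiBlue absorbance at 620 nm. Reporter activity is expressed as fold change over wells that received agonist alone. A well was called cytotoxic when IncuCyte confluency fell below 70% of agonist controls in both mask sets.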

Test [2] deals with RAW-Dual. Put plainly: NF-kB SEAP reporter activity, fold change vs agonist alone; higher = enhanced NF-kB activity. The note with it: cytotoxicity flag (confluency mask): not cytotoxic. The essentials: as §1
The mark [3] stands for this setting: agonist: ODN 1826 (TLR9) 0.5 ug/mL.
Setting [4] is: agonist: Pam2CSK4 (TLR2/6) 0.1 ug/mL.
The mark [5] stands for this setting: agonist: Pam3CSK4 (TLR2/1) 0.1 ug/mL.
The mark [6] stands for this setting: library stock concentration (final ~1000-fold dilution): 10 mM, agonist: Imiquimod (TLR7) […].
Where [7] appears, read: library stock concentration (final ~1000-fold dilution): 10 mM, agonist: MPLA (TLR4) […].
Where [8] appears, read: library stock concentration (final ~1000-fold dilution): 10 mM water, agonist: MPLA (TLR4) […].

For `CC(C)n1nc(-c2ccc(NC(=O)Nc3cc(C(F)(F)F)ccc3F)cc2)c2c(N)ncnc21` (library stock concentration (final ~1000-fold dilution): 10 mM), the “NF-kB SEAP reporter activity” value in the test on RAW-Dual [1] (agonist: LPS (TLR4) 0.1 ug/mL) was 0.398; with RAW-Dual [1] (setting [3]), 0.196; with RAW-Dual [1] (setting [4]), 0.0706; in the test with RAW-Dual [1] (setting [5]) it was 0.216.

Take `CC(C)n1nc(-c2ccc(NC(=O)Nc3cc(C(F)(F)F)ccc3F)cc2)c2c(N)ncnc21`: the figures for the “NF-kB SEAP reporter activity” value with RAW-Dual [2] (setting [6]) and in the test with RAW-Dual [2] (setting [7]) were 0.149 and 0.261, respectively.

Consider `CC(C)n1nc(-c2ccc3oc(N)nc3c2)c2c(N)ncnc21` (library stock concentration (final ~1000-fold dilution): 10 mM), for which the “NF-kB SEAP reporter activity” value in the test on RAW-Dual [1] (agonist: LPS (TLR4) 0.1 ug/mL) is 2.03; in the test with RAW-Dual [1] (setting [3]), 1.69; in the test on RAW-Dual [1] (setting [4]), 0.647; in the test with RAW-Dual [1] (setting [5]) it was 0.973.

For `CC(C)n1nc(-c2ccc3oc(N)nc3c2)c2c(N)ncnc21`, the “NF-kB SEAP reporter activity” value came out at 1.76 with RAW-Dual [2] (setting [6]) and 2.1 with RAW-Dual [2] (setting [7]).

Consider `CC(C)n1nc(-c2cc3cc(O)ccc3[nH]2)c2c(N)ncnc21` (library stock concentration (final ~1000-fold dilution): 10 mM), for which the “NF-kB SEAP reporter activity” value worked out at 3.13 in the test with RAW-Dual [1] (agonist: LPS (TLR4) 0.1 ug/mL), 0.998 with RAW-Dual [1] (setting [3]), 1.01 in the test on RAW-Dual [1] (setting [4]) and 0.904 with RAW-Dual [1] (setting [5]).

As for `CC(C)n1nc(-c2cc3cc(O)ccc3[nH]2)c2c(N)ncnc21`, the figures for the “NF-kB SEAP reporter activity” value in the test with RAW-Dual [2] (setting [6]) and with RAW-Dual [2] (setting [7]) were 0.933 and 0.941, respectively.

On to `Cc1c(C(=O)Nc2ccc(N3CC(C)OC(C)C3)nc2)cccc1-c1ccc(OC(F)(F)F)cc1` (stereo unspecified), for which the figures for the “NF-kB SEAP reporter activity” value in the test with RAW-Dual [2] (setting [6]) and in the test on RAW-Dual [2] (setting [7]) were 0.808 and 0.657, respectively.

On to `Cc1c(C(=O)Nc2ccc(N3CC(C)OC(C)C3)nc2)cccc1-c1ccc(OC(F)(F)F)cc1` (stereo unspecified) (library stock concentration (final ~1000-fold dilution): 10 mM), for which the “NF-kB SEAP reporter activity” value in the test with RAW-Dual [1] (agonist: LPS (TLR4) 0.1 ug/mL) is 1.13; in the test with RAW-Dual [1] (setting [3]), 1.35; with RAW-Dual [1] (setting [4]), 0.839; in the test on RAW-Dual [1] (setting [5]), 1.12.

For the compound `N=C(N)NCCN1CCCCCCC1.O=S(=O)(O)O` (library stock concentration (final ~1000-fold dilution): 10 mM water), the “NF-kB SEAP reporter activity” value was found to be 1.13 with RAW-Dual [1] (agonist: LPS (TLR4) 0.1 ug/mL), 1.05 in the test on RAW-Dual [1] (setting [3]), 1.06 with RAW-Dual [1] (setting [4]) and 0.972 in the test on RAW-Dual [1] (setting [5]).

As to `N=C(N)NCCN1CCCCCCC1.O=S(=O)(O)O`, the “NF-kB SEAP reporter activity” value in the test on RAW-Dual [2] (setting [8]) turned out to be 1.05.

As for `CC1CC(=O)Nc2cccc(-c3ccc4c(c3)c(-c3cnn(C)c3)nn4C)c2N1` (stereo unspecified), the “NF-kB SEAP reporter activity” value in the test with RAW-Dual [2] (setting [6]) came out at 1.46; in the test with RAW-Dual [2] (setting [7]) it was 2.15.

On to `CC1CC(=O)Nc2cccc(-c3ccc4c(c3)c(-c3cnn(C)c3)nn4C)c2N1` (stereo unspecified) (library stock concentration (final ~1000-fold dilution): 10 mM), for which the “NF-kB SEAP reporter activity” value came to 3.26 in the test with RAW-Dual [1] (agonist: LPS (TLR4) 0.1 ug/mL), 2.08 with RAW-Dual [1] (setting [3]), 0.673 in the test with RAW-Dual [1] (setting [4]) and 1.28 in the test with RAW-Dual [1] (setting [5]).

As for `Cc1nc[nH]c1CN1CCc2c(c3ccccc3n2C)C1=O.Cl`, the “NF-kB SEAP reporter activity” value in the test on RAW-Dual [2] (library stock concentration (final ~1000-fold dilution): 2 mM water, agonist: MPLA (TLR4) […]) came out at 1.06.

With `Cc1nc[nH]c1CN1CCc2c(c3ccccc3n2C)C1=O.Cl` (library stock concentration (final ~1000-fold dilution): 2 mM water), the “NF-kB SEAP reporter activity” value with RAW-Dual [1] (agonist: LPS (TLR4) 0.1 ug/mL) was found to be 1.14; with RAW-Dual [1] (setting [3]) it was 1.09; in the test with RAW-Dual [1] (setting [4]), 1.15; in the test with RAW-Dual [1] (setting [5]), 0.961.

For the compound `NC(CSCCCO)C(=O)O` (stereo unspecified) (library stock concentration (final ~1000-fold dilution): 10 mM water), the “NF-kB SEAP reporter activity” value worked out at 1.11 in the test on RAW-Dual [1] (agonist: LPS (TLR4) 0.1 ug/mL), 1.09 with RAW-Dual [1] (setting [3]), 1.22 with RAW-Dual [1] (setting [4]) and 1.09 with RAW-Dual [1] (setting [5]).

Take `NC(CSCCCO)C(=O)O` (stereo unspecified): the “NF-kB SEAP reporter activity” value worked out at 0.937 with RAW-Dual [2] (library stock concentration (final ~1000-fold dilution): 10 mM water, agonist: Imiquimod (TLR7) […]) and 1.04 in the test with RAW-Dual [2] (setting [8]).
